Experimental findings from PubChem BioAssay (NCATS) are described below.

Records with an inconclusive call do not appear. Entries that show only a call come without a potency. Unmarked numbers belong to inactive results. Active and inactive are the calls of the source. Calls come from the whole dose curve; as a rule, active = well fitted cell-killing curve with a large enough effect; inconclusive = small, poorly fitted or top-dose-only effect, or effect the other way; inactive = no such curve, though single readings can be large or run the other way.
Potency is the fitted concentration of half-maximal effect.

A short description of this test: Viability qHTS for spleen associated tyrosine kinase inhibitor (SYKi) naive MV4-11 cells (AID 1963823). Note: nearly all actives have a fitted effect of over 40% in size. The settings on record: MV4-11 AML viability, CellTiter-Glo luminescence, 72 h; series mostly up to 45 µM. Put shortly:
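Cells: MV4-11, SYK inhibitor naive, 500 per well. Treatment: library compounds, 72 hr, 37 C, 5% CO2. Read-out: CellTiter-Glo luminescence after 10 min RT.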
Background: qHTS replaces the single test concentration by a dilution series.
`C=CC(C)(O)CC/C=C(/C)C(=O)OC1C(OC2OCC(OC3OC(CO)C(O)C(O)C3O)C(OC3OCC(O)C(OC4OC(C)C(O)C(O)C4O)C3O)C2O)COC(OC(=O)C23CCC(C)(C)CC2C2=CCC4C5(C)CCC(OC6OC(CO)C(OC7OC(CO)C(O)C(OC8OCC(O)C(O)C8O)C7O)C(O)C6O)C(C)(C)C5CCC4(C)C2(C)CC3O)C1O` (stereo not given): the viability (% of control) is 68.9% [at 4.97 µM].
For `COC(=O)Cn1nc(-c2cccc(OC)c2)c2ccccc21`, the Potency result is “inactive”.
On the same count and under the same terms, with `CC(=O)OC1CC(C(C)(C)O)OC2CCC3(C)OC4=C(C(=O)C=C5C(C)C(OC(C)=O)C6(C)C(C)OC546)C(O)C3C12C` (stereo not given) the entry was “inactive”; with `CSc1ccc(/C=C2/C(C)=C(CC(=O)O)c3cc(F)ccc32)cc1`, “inactive”; with `CC(C)C1NC(=O)C(CC2(O)c3ccccc3N3C(=O)C(Cc4ccccc4)NC32)NC1=O` (stereo not given), “inactive”.
Still for that read-out and setting: with `OC[C@@]1(O)CO[C@H](OC[C@H]2O[C@@H](OCCc3ccccc3)[C@H](O)[C@@H](O)[C@@H]2O)[C@@H]1O` the entry was “inactive”; with `C[C@@H](c1ccccc1)N(C(N)=NC#N)c1cccc2ncccc12`, “inactive”; with `C/C=C/C=C/C=C/C(=O)OC1C=C2C(O)OC(=O)[C@]2(O)[C@@]2(C)CCCC(C)(C)[C@H]12` (stereo not given in full), 6.32 µM (active).
In the case of `CC(=O)OC1CC(C)(C(=O)O)CC2C3=CC(=O)C4C5(C)CCC(OC6OC(C(=O)O)C(O)C(O)C6OC6OC(C(=O)O)C(O)C(O)C6O)C(C)(C)C5CCC4(C)C3(C)CCC12C` (stereo not given), the viability (% of control) is 70.5% [at 9.25 µM].
Regarding `C[C@@H]1N[C@H]2N(C1=O)c1ccccc1[C@@]2(O)C[C@@H]1C(=O)N[C@@H](C)c2nc3ccccc3c(=O)n21`, the Potency result was “inactive”.
